Laboratory results from PubChem BioAssay (NCI).
The panel holds about 79,000 compounds, 15% with a hit somewhere; the sample as a whole holds those more often. Unmarked numbers belong to inactive results. No stated cut-off is given here; in the data, active means growth inhibition above about 70%; inactive means the rest.

Experiment: NCI Yeast Anticancer Drug Screen. Data for the bub3 strain (AID 167)
Details: S. cerevisiae bub3 mutant strain, at 50.0 µM, hits give high values
Procedure, shortened: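 Whole-cell yeast assay. The mutant strain was incubated with compounds, and growth inhibition was determined by comparison with vehicle-treated cells.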

Structure (SMILES) | growth inhibition
COC(=O)NCP(=O)(CNC(=O)OC)CNC(=O)OC | -4%
O=C(N/N=C/c1ccc(O)cc1)C1CCCO1 (configuration not stated) | 2.95%
Cc1ccccc1NC(=O)C(=O)Cc1nc2ccccc2s1 | 9.15%
NS(=O)(=O)c1ccc(Nc2c3ccccc3nc3ncccc23)cc1 | 9.2%
CSc1ccc(Nc2ncnc(N)n2)cc1 | 8.8%
CC1(C)OC1(C(=O)C=[N+]=[N-])c1ccccc1 (configuration not stated) | -13.6%
COC(=O)CCc1c(C)[nH]c(C(=O)OC(C)(C)C)c1C | -4.05%
COc1cc(NCCNCC(C)(C)C)c2ncccc2c1 | 33.5%
N#CCCNC1CCCCC1 | 0.85%
CC(=NNC(=S)Nc1ccccc1)c1cccc(C(C)=NNC(=S)Nc2ccccc2)n1 | -2.3%
CC12CCC(=O)C=C1CCC1C2C(=O)CC2(C)C1CCC2(O)C(=O)Cn1c(=O)[nH]cc(F)c1=O (configuration not stated) | -0.85%
COc1cc(C2c3cc4c(cc3OC(N3CCCCC3)C2C)OCO4)cc(OC)c1O (configuration not stated) | -18.5%
CC(=O)NC(Cc1cc(I)c(OC(C)=O)c(I)c1)C(=O)O (configuration not stated) | 12.4%
C=CCCC1CN2CCc3cc(OC)c(OC)cc3C2CC1=O (configuration not stated) | 28.4%
c1ccc2cc(SSc3ccc4ccccc4c3)ccc2c1 | -17.2%
CCCCCC(=C/c1ccccc1)/C=N/N1CCN(/N=C/C(=C/c2ccccc2)CCCCC)CC1 | -0.85%
Cc1cc2nc(N3CCCCC3)n(C3OC(CO)C(O)C3O)c2cc1C (configuration not stated) | -8.75%
